Test systems include T-47D breast; BT-549 breast; MDA-MB-435 melanoma; SW-620 colon; MCF7 breast; HCT-116 colon; HCC-2998 colon; KM12 colon.
Holding throughout (assay): NCI-60 one-dose screen, 48 h (100 = growth as untreated, 0 = no growth, -100 = all killed)
Settings in all cases: 10 µM unless noted

Experimental findings from PubChem BioAssay (NCI) are described below.

Molecules are shown by their SMILES. Compounds without any hit were thinned out: in the full panel of roughly 83,000, 20% have a hit.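 Growth was measured after 48 h exposure to one concentration of compound in 96-well plates. Values under 10 count as active.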 Unmarked numbers belong to inactive results. Activity calls are given as the source filed them.

With `COc1ccc2[nH]c(O)c(/C=c3/cc4c(c(-c5cc(OC)c(OC)c(OC)c5)n3)=Nc3ccccc3-4)c2c1`, the growth is 78.7% in the assay on T-47D breast; 69.5% with BT-549 breast; 29.6% in the assay with MDA-MB-435 melanoma; 62.8% in the assay with SW-620 colon; 23.4% in the assay with MCF7 breast; 36.8% in the assay with HCT-116 colon. The values for the growth in the assay on HCC-2998 colon and in the assay on KM12 colon were 77.1% and 52.5%, respectively.

For the molecule `Cc1ccc(-c2cc3c(cc2O)C2CCCCC2(N2CCOCC2)O3)cc1` (stereo not drawn), the growth was 85% with T-47D breast; 95.4% in the assay with BT-549 breast; 98.4% with MDA-MB-435 melanoma; 117% in the assay on SW-620 colon; 88.5% with MCF7 breast; 97.3% in the assay with HCT-116 colon. For the same molecule, the growth in the assay with HCC-2998 colon was 106%; with KM12 colon, 109%.

As to `CCCCCc1nc2c(c3c1CCCC3)CCCC2`, the growth is 71.9% in the assay with T-47D breast; 115% in the assay on BT-549 breast; 99.7% in the assay on MDA-MB-435 melanoma; 89.9% in the assay on SW-620 colon; 66.9% in the assay on MCF7 breast; 48.8% in the assay on HCT-116 colon. Besides, the figures for the growth in the assay with HCC-2998 colon and with KM12 colon were 87.8% and 88.3%, respectively.

Turning to `CC1=CN2C(=O)C3C4=C(CCCC4)SC3N=C2CN1c1c(C)cccc1C` (stereo not drawn), the growth was 81.1% with T-47D breast; 108% in the assay with BT-549 breast; 94.4% in the assay on MDA-MB-435 melanoma; 88.9% in the assay with SW-620 colon; 112% in the assay on MCF7 breast; 55% in the assay on HCT-116 colon. The figures for the growth in the assay with HCC-2998 colon and in the assay on KM12 colon were 97.3% and 97.4%, respectively.

Take `COc1ccc(-c2nc(SCC(=O)Nc3nc(-c4ccccc4)cs3)[nH]c(=O)c2C#N)cc1`: the growth in the assay with T-47D breast was 84.3%; in the assay on BT-549 breast it was 92.4%; in the assay on MDA-MB-435 melanoma, 101%; in the assay with SW-620 colon, 97.4%; in the assay with MCF7 breast, 96.4%; in the assay with HCT-116 colon it was 86%. The figures for the growth in the assay with HCC-2998 colon and in the assay on KM12 colon were 87.5% and 108%, respectively.

Consider `O=c1c2cc(F)ccc2sc2c(NCCCN3CCCC3)nc3ccccc3c12`, for which the growth with T-47D breast was 64.6%; in the assay with BT-549 breast, 70.6%; in the assay with MDA-MB-435 melanoma, 20.6%; with SW-620 colon it was 20.4%; in the assay with MCF7 breast, -24.8% (active); with HCT-116 colon, 24.2%. The growth is 22.1% with HCC-2998 colon and 27.7% in the assay on KM12 colon.

Take `O=C(CSc1nnc(-c2ccc(NC(=O)c3cccnc3)cc2)o1)Nc1cccc(Br)c1`: the growth was 56.5% with T-47D breast; 109% with BT-549 breast; 94.3% in the assay with MDA-MB-435 melanoma; 96.8% in the assay with SW-620 colon; 90.3% with MCF7 breast; 58.7% in the assay on HCT-116 colon. Further, the growth is 106% with HCC-2998 colon and 105% with KM12 colon.

As to `c1ccc2cc3nc4cc5ccccc5cc4nc3cc2c1`, the growth in the assay with T-47D breast was 94.3%; with BT-549 breast, 105%; in the assay on MDA-MB-435 melanoma it was 119%; in the assay on SW-620 colon it was 84.1%; in the assay with MCF7 breast, 81.9%; with HCT-116 colon, 72.3%. Also, the figures for the growth in the assay with HCC-2998 colon and with KM12 colon were 96.4% and 85.4%, respectively.

As for `O=C(NCCCNc1cc(-c2cn(-c3ccccc3)nc2-c2cccc(O)c2)ccn1)c1ccccc1`, the growth is -13.8% (active) with T-47D breast; 10.3% in the assay on BT-549 breast; -10.5% (active) in the assay with MDA-MB-435 melanoma; -32.4% (active) with SW-620 colon; 23% in the assay with MCF7 breast; 24.8% in the assay on HCT-116 colon. Besides, the results for the growth in the assay with HCC-2998 colon and in the assay with KM12 colon were -26.1% (active) and 20.2%, respectively.

As for `O=C1/C(=C2/C=Nc3ccccc32)N(O)c2ccccc21`, the growth in the assay with T-47D breast is 19.5%; with BT-549 breast, 78.1%; in the assay on MDA-MB-435 melanoma, -95.3% (active); in the assay with SW-620 colon, 75.4%; in the assay with MCF7 breast it was 40.3%; in the assay on HCT-116 colon, 49.8%. The growth with HCC-2998 colon is 113%; in the assay on KM12 colon it was 73.1%.

On to `Cc1ccc(NS(=O)(=O)c2ccc3c(c2)C2OCCC2C(c2ccc(C(=O)C(C)C)cc2)N3)cc1C` (stereo not drawn), for which the growth with T-47D breast was 24.3%; in the assay on BT-549 breast it was 54.3%; with MDA-MB-435 melanoma it was 36.3%; in the assay with SW-620 colon it was 51.4%; in the assay on MCF7 breast, 17.6%; in the assay on HCT-116 colon, 30.4%. Also, the growth in the assay on HCC-2998 colon was 62.2%; with KM12 colon it was 36.5%.

Take `Cc1ccc(-c2cc(-c3cccnc3)[nH]c(=O)c2C#N)cc1`: the growth with T-47D breast is 95.6%; with BT-549 breast it was 111%; in the assay with MDA-MB-435 melanoma it was 103%; in the assay with SW-620 colon, 102%; with MCF7 breast, 94.7%; in the assay with HCT-116 colon it was 115%. Besides, the growth in the assay with HCC-2998 colon was 102%; in the assay with KM12 colon, 101%.

For the molecule `Cc1cc(Cl)nc(NCc2cc(Nc3ccnc4cc(Cl)ccc34)ccc2F)n1`, the growth with T-47D breast was 25.4%; in the assay with BT-549 breast, 65.5%; in the assay on MDA-MB-435 melanoma it was 41.2%; in the assay on SW-620 colon it was 43.9%; in the assay on MCF7 breast, 17.4%; in the assay with HCT-116 colon it was 23.7%. For the same molecule, the growth is 73.1% with HCC-2998 colon and 79.9% with KM12 colon.

Take `O=C(CSc1nnc(-c2ccc(NC(=O)c3cccnc3)cc2)o1)N[C@@H](Cc1ccc(O)cc1)C(=O)O`: the growth was 86% with T-47D breast; 113% with BT-549 breast; 108% in the assay with MDA-MB-435 melanoma; 111% in the assay on SW-620 colon; 105% in the assay with MCF7 breast; 99.6% in the assay on HCT-116 colon. The growth is 108% with HCC-2998 colon and 110% in the assay on KM12 colon.

As to `O=C(Cc1ccc(F)c(F)c1)Nc1cc(C2(C(F)(F)F)CC2)nn1Cc1ccccc1`, the growth is -8.37% (active) with T-47D breast; 14.9% in the assay on BT-549 breast; 0.174% (active) in the assay on MDA-MB-435 melanoma; 11.5% with SW-620 colon; -7.28% (active) with MCF7 breast; 6.07% (active) with HCT-116 colon. The growth was 17.2% with HCC-2998 colon and 1.89% (active) in the assay on KM12 colon.

Regarding `CCN(CC)c1ccc2nc3c4ccccc4c(=NC(=O)c4ccccc4-c4c5ccc(N(CC)CC)cc5[o+]c5cc(N(CC)CC)ccc45)cc-3oc2c1`, the growth was 63.6% with T-47D breast; 60.1% in the assay with BT-549 breast; -86.2% (active) in the assay on MDA-MB-435 melanoma; -38.7% (active) with SW-620 colon; -87.6% (active) in the assay on MCF7 breast; -26.8% (active) with HCT-116 colon. Moreover, the growth is 15.9% in the assay on HCC-2998 colon and -3% (active) with KM12 colon.
